Screening results as filed in PubChem.
The list is not random: actives were taken first. Their share in the collection is about 32%.
CYP2C19 inhib: human CYP2C19 inhibition. CYP2C19 Supersomes, luciferin-H EGE luminescence, 30 min. inhibition, % at 5 µM. 96,000 tested, 21% active;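 active = CYP2C19 inhibition above a set limit at 5 µM in the primary screen, cut at about 50% in these data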;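 note: plate controls were negative control wells for no effect and 2.5 mM tranylcypromine positive control for full effect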
Target sequence (P33261 whole entry, looked up): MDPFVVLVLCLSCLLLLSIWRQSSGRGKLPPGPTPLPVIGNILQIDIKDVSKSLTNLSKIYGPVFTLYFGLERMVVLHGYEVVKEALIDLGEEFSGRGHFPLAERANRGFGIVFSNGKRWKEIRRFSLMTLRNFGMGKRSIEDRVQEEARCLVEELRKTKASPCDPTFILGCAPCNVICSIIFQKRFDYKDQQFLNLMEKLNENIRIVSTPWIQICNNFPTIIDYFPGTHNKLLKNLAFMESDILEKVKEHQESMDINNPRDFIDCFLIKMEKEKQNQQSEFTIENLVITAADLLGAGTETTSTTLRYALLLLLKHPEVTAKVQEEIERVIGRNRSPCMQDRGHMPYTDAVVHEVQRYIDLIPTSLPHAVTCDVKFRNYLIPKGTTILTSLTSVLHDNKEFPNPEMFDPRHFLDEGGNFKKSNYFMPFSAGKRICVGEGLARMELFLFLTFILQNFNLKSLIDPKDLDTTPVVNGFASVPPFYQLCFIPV
CYP2C9 inh: inhibitors of human CYP2C9 | P11712 | CYP2C9 Supersomes, luciferin-H conversion, luminescence | inhibition, % at 5 µM | 96,000 tested, 20% active;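 active = blocking of liver enzyme CYP2C9 beyond about 50% at 5 µM, limit read from the data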
PostGolgi ctrl: yeast control strain growth, post-Golgi counter-screen | 98,000 tested, 5% active | AID 738 | inhibition, % at 10 µM | efflux-deficient yeast background strain, growth absorbance A615, 16 h
CYP2C19 act: cytochrome P450 2C19 (human) activation | P33261 | recombinant CYP2C19, luciferin-H EGE luminescence; hits give high values; 0 = fully inhibited enzyme, 1 = untreated enzyme | activation factor at 5 µM | 96,000 tested, under 10 active | AID 1025;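 active = activation factor of at least 2 at 5 µM in the primary screen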;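 note: 0 = wells with 2.5 mM tranylcypromine and 1 = vehicle-only wells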
CYP2C9 activ: increases human cytochrome P450 2C9 activity | recombinant CYP2C9, luciferin-H conversion, luminescence; hits give high values; factor 1 = untreated enzyme, 0 = blocked | activation factor at 5 µM | 96,000 tested, 1.4% active | P11712;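 active = activation factor of 2 or more for CYP2C9 at a 5 µM dose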;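 note: 0 = sulfaphenazole-blocked wells and 1 = vehicle-only wells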
PostGolgi yeast: growth inhibition of a yeast mutant, post-Golgi transport screen | post-Golgi transport phenotypic cell assay | inhibition, % at 10 µM | 98,000 tested, 0.9% active;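 note: yeast cells grown in 1536-well plates; yeast grown about 18 h at 30C before absorbance read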
* marks the source's active call; other numbers are inactive results; . = not tested or not shown. Cut-off read from the data, not from the text of the source, unless noted: active = inhibition above about 30%; inactive = the rest.

SMILES | CYP2C19 inhib | CYP2C9 inh | PostGolgi ctrl | CYP2C19 act | CYP2C9 activ | PostGolgi yeast
CC(NO)/C(=N\O)c1cccs1 (stereo unspecified) | -5 | 5 | 4 | 1.1 | 0.9 | -1
O=C(Nc1ccc2c(c1)OCO2)c1ccc2nc[nH]c2c1 | 80* | 56* | 8 | 0.2 | 0.4 | 4
Cc1cccc(C)c1NC(=O)c1sccc1SCc1cccc(C(F)(F)F)c1 | 69* | 73* | 51* | 0.3 | 0.3 | -6
CCOC(=O)CSc1nnc2n1C(C)(C)Cc1ccccc1-2 | . | . | -2 | . | . | 14
CCC(Sc1ncnc2sc(C)c(C)c12)C(=O)OC (stereo unspecified) | 65* | 93* | 15 | 0.4 | 0.1 | 2
Oc1ccc2ccccc2c1N=Nc1ccccn1 | 25 | 67* | 8 | 0.8 | 0.3 | 6
c1ccc(Nc2nc3ccccc3o2)cc1 | 45 | 17 | 14 | 0.6 | 0.8 | 9
Cc1ccccc1-c1nnc2s/c(=C\c3ccc(N(C)C)cc3)c(=O)n12 | 12 | 5 | . | 0.9 | 0.9 | .
NC(=O)COc1ccc(C2c3c(oc4ccccc4c3=O)C(=O)N2CC2CCCO2)cc1 (stereo unspecified) | -18 | -4 | 2 | 1.2 | 1 | 21
Cc1ccc(S(=O)(=O)N2CCN(C3CCN(Cc4ccccc4)CC3)CC2)cc1 | 3 | 11 | 24 | 1 | 0.9 | 70*
Cc1cccc(-n2c(SCC(=O)Nc3nonc3C)nnc2-c2ccoc2C)c1 | 45 | 54* | 4 | 0.6 | 0.5 | 0
O=C1Nc2ccc(S(=O)(=O)NCc3ccccn3)c3cccc1c23 | 34 | 11 | 0 | 0.7 | 0.9 | 5
Cc1nc(-c2cccc(NS(=O)(=O)c3ccccc3)c2)cs1 | 97* | 77* | 3 | 0 | 0.2 | -3
CCCOC(=O)Nc1nnc(CCC)s1 | 5 | 10 | 1 | 1 | 0.9 | 20
CCN(C(=O)c1cc(Cl)ccc1OC)C1CCCCC1 | 95* | 96* | 20 | 0.1 | 0 | 14
COC(=O)c1c(N)c2ccccc2[nH]c1=O | -6 | -20 | -2 | 1.1 | 1.2 | 10
Oc1cccc2ccc(Nc3ccccn3)nc12 | 0 | 0 | 15 | 1 | 1 | 2
Cc1ccccc1-n1c(SCc2c(C)noc2C)nnc1-c1ccncc1 | 78* | 51* | 5 | 0.2 | 0.5 | 0
Cc1cc(C)c2c(=O)n(CC(=O)NCCCN3CCN(c4ccccc4F)CC3)sc2n1 | 38 | 65* | 13 | 0.6 | 0.3 | 10
Cc1cc(C)nc(SCCC(=O)Nc2cccc3ccccc23)n1 | 45 | -146 | 10 | 0.6 | 2.5* | -7
Cc1cccc(NC(=O)CSc2nnc(-c3ccccc3)n2N)c1 | 4 | 15 | 0 | 1 | 0.8 | 11
CCOC(=O)c1nn(-c2ccccc2)c2nc(Nc3ccccc3)cc(=O)n12 | 1 | 17 | 8 | 1 | 0.8 | -10
CCOc1cc(NC(=S)NCC2CCCO2)c(OCC)cc1NC(=O)c1cccc(C)c1 (stereo unspecified) | . | 15 | 1 | . | 0.9 | 0
Cc1ccc(NC(=O)C(=O)c2c(-c3ccccc3)cc3ccccn23)cc1S(=O)(=O)N1CCOCC1 | 88* | -18 | 21 | 0.1 | 1.2 | -9
O=C(NCc1ccccc1)N(Cc1nc2ccccc2c(=O)[nH]1)C1CCCC1 | 43 | 53* | 6 | 0.6 | 0.5 | 4
SMILES | CYP2C19 inhib | CYP2C9 inh | PostGolgi ctrl | CYP2C19 act | CYP2C9 activ | PostGolgi yeast
CCOc1ccc(NS(=O)(=O)c2ccc3c(c2)oc(=O)n3C)cc1 | 7 | 25 | -7 | 0.9 | 0.8 | 2
CCN(c1ccccc1)S(=O)(=O)c1cnc[nH]1 | 98* | 100* | 0 | 0 | 0 | 1
CCCCNC(=O)c1sc2ncnc(N3CCc4ccccc4C3)c2c1C | 18 | 94* | 20 | 0.8 | 0.1 | 0
COc1ccc2c(c1)CC/C(=C\c1ccc(OC)c(Cn3nc(C)cc3C)c1)C2=O | 87* | 49 | 3 | 0.1 | 0.5 | 1
O=C(CNC(=S)N(Cc1ccccc1F)C1CCCCC1)NC1CC1 | 33 | 6 | 14 | 0.7 | 0.9 | 3
CSc1n[nH]c(NCc2cccs2)n1 | -9 | -8 | 4 | 1.1 | 1.1 | 4
Cc1sc2ncnc(N3CCCCC3C)c2c1C (stereo unspecified) | 79* | 47 | 27 | 0.2 | 0.5 | 1
O=C(OCC(=O)N1CCCC1)c1cccs1 | 5 | -4 | 3 | 1 | 1 | -2
Cc1nnc(NC(=O)CSc2ncnc3scc(-c4ccccc4)c23)s1 | -8 | 19 | -2 | 1.1 | 0.8 | 4
O=C(NCc1ccc(F)cc1)c1cnc2sccn2c1=O | 40 | -19 | . | 0.6 | 1.2 | .
CCCCC(CC)CNS(=O)(=O)c1ccc2c(c1)CCN2C(=O)CCC(=O)O (stereo unspecified) | -1 | 18 | 0 | 1 | 0.8 | 15
O=C(c1ccc(Cn2cc(Br)cn2)o1)N1N=C(C(F)F)CC1(O)C(F)F (stereo unspecified) | 74* | 93* | 15 | 0.3 | 0.1 | 21
COc1cccc(NC(=O)C2CCCN(S(=O)(=O)c3cccc4cccnc34)C2)c1 (stereo unspecified) | 33 | -2 | 3 | 0.7 | 1 | 2
NC(=O)C1(N2CCCCC2)CCN(C(=O)CCCn2c(=O)[nH]c3ccsc3c2=O)CC1 | -2 | 30 | 9 | 1 | 0.7 | 9
Nc1nnc(CC(c2ccccc2)c2ccccc2)s1 | 85* | 20 | 8 | 0.1 | 0.8 | -4
Cn1c(=O)c2c(ncn2Cc2cccc(Cl)c2)n(C)c1=O | 47 | 13 | 0 | 0.5 | 0.9 | 7
O=S(=O)(c1ccc2c(c1)OCCO2)N1CCC(c2nc3ccccc3[nH]2)CC1 | 63* | -57 | 7 | 0.4 | 1.6 | 4
COc1ccc(C(=O)NC2(C(F)(F)F)C(=O)Nc3c2c(=O)[nH]c(=O)n3CCc2ccc(OC)c(OC)c2)cc1 (stereo unspecified) | 8 | 9 | 11 | 0.9 | 0.9 | 3
COc1ccc(C2N(C(=O)c3ccccc3)CCN2C(=O)c2ccccc2)cc1 | 69* | 50 | 11 | 0.3 | 0.5 | -2
CC(=O)c1cc(CN2C(=O)CCC2=O)cs1 | 13 | 14 | 7 | 0.9 | 0.9 | -6
CCN1C(=O)CC(N2CCC(C(=O)OC)CC2)C1=O (stereo unspecified) | -20 | -26 | 32* | 1.2 | 1.3 | 4
O=C(O)C1C2C=CC(C2)C1C(=O)OCc1ccccc1 (stereo unspecified) | -9 | -1 | 6 | 1.1 | 1 | -5
Cc1ccccc1NC(=O)CC1SC(=NC2CCCCC2)NC1=O (stereo unspecified) | 1 | 67* | 1 | 1 | 0.3 | -3
